# Pf growth 96h – P. falciparum growth inhibition at 96 hour, primary screen for plastid delayed-death inhibitors | Potency, µM (doses to about 28.7 µM), for the others: at the highest dose activity change, negative = inhibition, usual class: inhibitors | 6.9% of 320,000 active | AID 504834 | P. falciparum luciferase reporter growth, 96 h; also: potency is read from the fitted curve at half-maximal effect; % is scaled to controls: 0 for no effect and ±100 for the full control effect
#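 Readout is luminescence from an integrated firefly luciferase in P. falciparum. Red cells, 2% hematocrit and 0.05% parasitemia final, were cultured with compound through two parasite generations (96 hours) at 37 C, 5% CO2.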
# Shiga toxin inh – Shiga toxin inhibition. Vero cells, Shiga toxin protein synthesis inhibition reporter. inhibition, % at 38.7 µM. 9.2% of 290,000 active; in the data active = inhibition mostly above about 28%, no sharp cut-off; inactive = mostly below about 43%; also: 0% is about no effect
# SARS PLpro yeast – SARS-CoV PLP inhibition in yeast | Potency, µM (highest dose often 32.9 µM), without a hit: top-dose activity, positive = growth rescue, most hits filed as activators | 0.19% of 330,000 active | AID 485353 | S. cerevisiae expressing SARS-CoV PLpro, growth rescue; calls by dose curve; also: potency is read from the fitted curve at half-maximal effect; 0% is about no effect; nearly all actives have a fitted effect of over 55% in size
# CHX counter – counter-screen hit for Shiga toxin inhibitors, cycloheximide; cell reporter, cycloheximide protein synthesis inhibition counterscreen; max response, %; 12% of 300,000 active; in the data active = max response mostly above about 13%, no sharp cut-off; inactive = mostly below about 14%; also: read at 38.3 µM for the half of the compounds with a filed dose; 0% is about no effect
# NS1 function inh – inhibitors of influenza NS1 protein function | Potency, µM (doses to about 46.1 µM), inactives show top-dose activity, positive = more growth | 0.4% of 270,000 active; calls by dose curve; also: potency is read from the fitted curve at half-maximal effect; actives are rising curves; nearly all actives have a fitted effect of over 50% in size
#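 Recovery from NS1-induced slow growth read by OD600 in budding yeast switched to galactose assay medium (pH 6.0, -URA) at 1:100 dilution. Compound 23 nl per well; the matching strain lacking NS1 serves as control.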
# Pf growth 48h – P. falciparum growth inhibition at 48 hours (one generation); 5.9% of 310,000 active; Potency, µM (top dose mostly 28.7 µM), inactives show top-dose activity change, negative = inhibition, actives largely listed as inhibitors; AID 504832; P. falciparum luciferase growth in erythrocytes, 48 h; also: potency is read from the fitted curve at half-maximal effect; % is scaled to controls: 0 for no effect and ±100 for the full control effect
#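 Here the parasites carry a stable luciferase gene and grow inside erythrocytes in Albumax-based RPMI medium with compound for one erythrocytic cycle. Activity is scored as loss of luminescent signal.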
# An asterisk follows results filed as active; i = inactive; ? = inconclusive; / = not tested or not shown; [ ] = another dose, or the depositor's remark. Rows were chosen to be rich in hits. Some 21% of all compounds tested hit in one or more screens of this group. Unless noted, calls follow the shape of the dose curve; as a rule, active = well fitted inhibition curve with a large enough effect; inconclusive = small, poorly fitted or top-dose-only effect, or another doubt; inactive = no such curve, though single readings can be large or run the other way.
SMILES,Pf growth 96h,Shiga toxin inh,SARS PLpro yeast,CHX counter,NS1 function inh,Pf growth 48h
O=C(OCc1cncs1)c1ccccc1,-6%,-3,0%,19,3%,12%
Cc1ccc(Cl)cc1Nc1nc(-c2sc(NC(=O)c3ccccc3)nc2C)cs1,2.6µM*,38,3%,12,21%,2.1µM*
Cn1c(NC(=O)C[n+]2cc(-c3ccc(Cl)cc3)n3c2CCC3)cc(=O)n(C)c1=O,0.33µM*,-14,12%,-3,-1%,4.1µM*
Cc1ccc(CC(=O)Nc2ccc(Cl)cn2)cc1,152%,70*,-18%,41*,-12%,68%
Cc1cccc(NC(=S)N/N=C/c2ccc(Cl)c([N+](=O)[O-])c2)c1,0%,-11,-3%,-1,8%,15%
Cc1nn(CCOc2ccccc2)c(=O)n1-c1c(F)cccc1F,127%,33*,-2%,52*,4%,107%
O=C(O)c1cccnc1SCC(=O)N1CCCc2ccccc21,5%,99*,-2%,47*,-2%,15%
CC1(C)CC(=O)c2sc(NC(=O)c3cccs3)nc2C1,-19%,19,-23%,16*,-22%[9.22 µM],21%
Cc1[nH]nc(N)c1N=Nc1ccc(Br)cc1,21%,41*,-3%,29*,-47%,27%
Cc1ccc(C(=O)Nc2nnc(SCC(=O)N3CCCc4ccccc43)s2)cc1,-67%,49*,-30%,33*,9%,?
CCOc1ccccc1NC(=O)CSc1nnc(-c2ccccn2)n1Cc1ccco1,3.7µM*,-6,0%,6,-118%,?
CCn1c(NCc2ccccn2)nc2ccccc21,?,21,-26%,21*,-3%,?
CCOc1ccc(/C(O)=C2/C(=O)C(=O)N(CCCN3CCOCC3)C2c2ccc(C)cc2)cc1C (stereo not given),39%,-9,4%,-2,4%,159%
NC(=O)COc1ccc(C(=O)NCC2(N3CCOCC3)CCCCC2)cc1,?,/,-1%,/,/,-23%
O=C(c1cc(COc2cccc3cnccc23)on1)N1CCCC(CCCO)C1 (stereo not given),5%,-18,0%,-2,-24%,40%
CSc1n[nH]c(NCc2ccc(Cl)cc2)n1,33%,51*,25%,15*,3%,45%
Cc1c(C(=O)Nc2ccccc2)oc2c1C(=O)CC(C)(C)C2,/,82*,-11%,33*,-98%,24%
Cc1cccc(OC(C)C(=O)Nc2cc(S(=O)(=O)N3CCCCC3)ccc2C)c1 (stereo not given),?,/,-5%,/,/,9.3µM*
O=C(O)C1C2CCC(O2)C1C(=O)Nc1cccc(Cl)c1 (stereo not given),2%,-4,1%,2,-12%,-4%
C=CCSc1nnc(NC(=O)CCN2C(=O)C3CC=CCC3C2=O)s1 (stereo not given),-8%,/,1%,/,/,17%
O=[N+]([O-])c1cccc(/C=N/Nc2cc(N3CCOCC3)ncn2)c1,?,-2,0%,-3,8%,/
COc1ccc(CN(CC2CCCO2)C(=O)c2cc3ccccc3oc2=O)cc1 (stereo not given),-2%,3,1%,-2,/,-1%
O=C(CN1CCCCC1)N1c2ccccc2CCc2ccccc21,?,-8,6%,-7,-5%,/
Cc1cc([N+](=O)[O-])nn1CC(=O)NCc1cccs1,8.3µM*,-14,1%,-3,2%,31%
O=C(N/N=C/c1cc(Br)cc(Br)c1O)c1cccc(S(=O)(=O)N2CCOCC2)c1,?,-5,2%,-4,3%,?
SMILES,Pf growth 96h,Shiga toxin inh,SARS PLpro yeast,CHX counter,NS1 function inh,Pf growth 48h
O=C(N[C@@H](CCC/[N+]([O-])=C/c1ccccc1)C(=O)O)OCc1ccccc1,/,/,6%,/,/,/
CC(=O)c1ccc(S(=O)(=O)Nc2ccc(-n3c(C)nc4ccccc4c3=O)cc2)cc1,-1%,/,5%,/,/,5%
C1=C(CCNCC2CCCCC2)CCCC1,-103%,-17,-2%,-5,-1%,/
NC(=O)c1nsc(C(=O)N(CC(=O)NC2CCCCC2)Cc2ccc(F)cc2)c1N,4%,116*,12%,53*,-10%,36%
Cc1ccc(-c2cccc(OC(=O)c3ccccc3F)c2)cc1,26%,-7,8%,2,-9%,33%
COc1ccc(O)c(C(=O)c2cc(C(=O)NCCc3ccccc3)c(=O)n(CCc3ccccc3)c2)c1,?,19,24%,32*,?,?
Cc1ccc(CSc2nnc(C(F)(F)F)n2Cc2ccc(F)cc2)cc1,72%,21,-1%,16*,-37%,-3%
COc1ccc(CNc2oc(-c3ccccc3)nc2C#N)cc1,8.3µM*,21,-25%,22*,-56%,20%
Cc1ccc(NS(C)(=O)=O)c(C(=O)c2ccccc2)c1,44%,-26,-1%,1,5%,/
CCSc1nnc(NC(=O)CSc2nc3c(cc2C#N)CCCC3)s1,29%,25,-3%,21,3%,56%
O=C(Cc1csc(NC(=O)Nc2cccc(Cl)c2)n1)NC1CCCC1,29%,/,5%,/,/,?
O=C(/C=C/c1cccs1)c1ccc(N2CCOCC2)cc1,i,33,-4%,-4,-5%,i
CC(=O)OCc1nc2ccccc2s1,362%,92*,2%,29*,19%,133%
CC(=O)Nc1ccc2c(c1)nc(CCN1CCN(c3ccccn3)CC1)n2C,26%,15,1%,-3,4%,42%
Cc1ccc(S(=O)(=O)Nc2cccc(-c3ccc(N4CCCCCC4)nn3)c2)cc1,13%,89*,-10%,39*,-7%,17%
CCCCOc1ccc(-c2nnn(CC(=O)Nc3ncc(CC(=O)OCC)s3)n2)cc1,?,14,-1%,-2,-27%,?
O=C(Nc1nc2c(Br)cccc2s1)C1CC1,53%,11,-33%,18*,-100%,34%
O=C(CCN1C(=O)c2ccccc2C1=O)Nc1ccc(-c2cn3ccsc3n2)cc1,?,52*,-12%,33*,-19%,6%
COc1ccc(O[C@H]2C=C[C@@H](c3ccccc3)O[C@@H]2CO/N=C(\C)CCN2CCc3nc(-c4ccccc4)c(-c4ccccc4)cc3C2)cc1,?,-18,3%,-3,?,10µM*
O=C(CSc1nc(C2CC2)nc2sc3c(c12)CCCC3)NCc1ccco1,16%,10,1%,7,1%,27%
COc1cc(C(=O)CSc2nccn2C)cc(OC)c1OC,15%,32,-1%,1,5%,3%
C/C(=N\NC(=O)c1cc(C)oc1C)c1ccc2c(c1)OCO2,12%,122*,-5%,48*,/,36%
Cc1cc(OCC(=O)N2CCOCC2)ccc1[N+](=O)[O-],144%,58*,0%,25*,4%,93%

# From PubChem BioAssay
